Results reported in PubChem BioAssay (NCATS).
Values joined by “and” are separate entries in the source; they are usually repeats but may differ in a detail not shown here. Equal entries are not always repeated. Records with an inconclusive call do not appear. Active and inactive are the calls of the source. Calls follow the shape of the dose curve; as a rule, active = well fitted curve in the direction sought with a large enough effect; inconclusive = small, poorly fitted or top-dose-only effect, or another doubt; inactive = no such curve, though single readings can be large; an effect the other way counts as inactive or inconclusive.

How the values were obtained:
[1] = Viability qHTS for spleen associated tyrosine kinase inhibitor (SYKi) naive MV4-11 cells (AID 1963823); also: nearly all actives have a fitted effect of over 40% in size
How it was run: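 SYK inhibitor-naive MV4-11 cells, 500 per well, exposed to compounds for 72 hr at 37 C, 5% CO2. Viability read as CellTiter-Glo luminescence after 10 min at room temperature.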

[2] = Quantitative highthroughput screen to assess conditional lethalithy of NOMO1 cells grown in RPMI1640 with dialyzed fetal bovine serum (RPMI+ds) (AID 1963877); also: nearly all actives have a fitted effect of over 30% in size;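 as to Viability: series mostly up to about 46 µM; 100% = DMSO control wells and 0% = empty wells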
How it was run: (§1)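 Each medium arm—HPLM with 10% dialyzed FBS, or RPMI1640 with 5 mM glucose and 10% untreated or dialyzed FBS—was screened against an 11-point, 3-fold compound titration for 48 h at 37 °C, with CellTiter-Glo luminescence as endpoint.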

[3] = Quantitative highthroughput screen to assess conditional lethalithy of P12 Ichikawa cells grown in Human Plasma-Like Medium with dialyzed fetal bovine serum (HPLM+ds) (AID 1963879); details: Potency: viability; also: nearly all actives have a fitted effect of over 35% in size; as to Viability: series mostly up to about 46 µM
How it was run: as §1

[4] = Quantitative highthroughput screen to assess conditional lethalithy of P12 Ichikawa cells grown in RPMI1640 with dialyzed fetal bovine serum (RPMI+ds) (AID 1963880); details: Potency: P12-Ichikawa viability; also: nearly all actives have a fitted effect of over 35% in size;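 as to Viability: 100% = DMSO wells and 0% = empty wells on each plate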
How it was run: as §1

[5] = Quantitative highthroughput screen to assess conditional lethalithy of P12 Ichikawa cells grown in RPMI1640 with untreated serum (RPMI+s) (AID 1963881); details: Potency: viability; also: nearly all actives have a fitted effect of over 35% in size;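 as to Viability: series mostly up to about 46 µM; 100% = DMSO wells and 0% = empty wells without cells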
How it was run: as §1

[6] = Quantitative highthroughput screen to assess conditional lethalithy of SEM cells grown in Human Plasma-Like Medium with dialyzed fetal bovine serum (HPLM+ds) (AID 1963882); also: nearly all actives have a fitted effect of over 35% in size; as to Viability: series mostly up to about 46 µM
How it was run: as §1

[7] = Quantitative highthroughput screen to assess conditional lethalithy of SEM cells grown in RPMI1640 with unreated serum (RPMI+s) (AID 1963883); also: nearly all actives have a fitted effect of over 35% in size;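 as to Viability: 100% = DMSO wells and 0% = empty wells without cells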
How it was run: as §1

[8] = Quantitative highthroughput screen to assess conditional lethalithy of SEM cells grown in RPMI1640 with dialyzed fetal bovine serum (RPMI+ds) (AID 1963884); also: nearly all actives have a fitted effect of over 35% in size;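 as to Viability: series mostly up to about 46 µM; 100% = DMSO control wells and 0% = empty wells without cells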
How it was run: as §1

[9] = Cellular viability qHTS for adrenocortical cancer (ACC) cell line SW-13 (AID 1963989); details: SW-13 ACC cells viability, CellTiter-Glo, 48 h; activity (max response): stronger effect = lower value; also: nearly all actives have a fitted effect of over 65% in size;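 as to activity (max response): cells grown in serum-free medium with ITS supplement; % is scaled to controls: 0 for no effect and ±100 for the full control effect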
How it was run: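 Here, serum-free SW-13 cultures were dosed up to 46 uM. Following 48 h, ATP-dependent luminescence (CellTiter-Glo) reported viable cells, and logistic modeling produced IC50 values.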

[10] = Cellular viability qHTS for adrenocortical cancer (ACC) cell line NCI-H295R (AID 1963990); also: nearly all actives have a fitted effect of over 60% in size
How it was run: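 Viability of NCI-H295R after 48 h of treatment (final up to 46 uM) measured through cellular ATP luminescence.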

[11] = Quantitative highthroughput screen to assess conditional lethalithy of NOMO1 cells grown in Human Plasma-Like Medium with dialyzed fetal bovine serum (HPLM+ds) (AID 1963878); also: nearly all actives have a fitted effect of over 35% in size
How it was run: as §1

[12] = Quantitative highthroughput screen to assess conditional lethalithy of NOMO1 cells grown in RPMI1640 with untreated serum (RPMI+s) (AID 1963876); also: nearly all actives have a fitted effect of over 35% in size;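 as to Viability: 100% = DMSO wells and 0% = empty wells without cells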
How it was run: as §1
Potency is read from the fitted curve at half-maximal effect.

C[C@]12C=CC(=O)C=C1CC[C@@H]1[C@@H]2C(=O)C[C@@]2(C)[C@H]1CC[C@]2(O)C(=O)CO
inactive: Potency [1] | Potency [2] | Potency [3] | Potency [4] | Potency [5] | Potency [6] | Potency [7] | Potency [8] | activity (max response) [9] -14.6% and 1.01%

Cc1cnc(-c2cc(N3CCN(C(=O)CCS(C)(=O)=O)CC3)ncc2Cl)c(C)c1
inactive: Potency [1] | Potency [2] | Potency [3] | Potency [4] | Potency [5] | Potency [6] | Potency [7] | Potency [8] | activity (max response) [9] -0.258% | Potency [10]

Cc1cccc(Nc2nc(N[C@@H]3CCCC[C@H]3N)ncc2C(N)=O)c1
active: Potency [1] 934 nM | Potency [11] 935 nM | Potency [3] 1320 nM | Potency [5] 3320 nM | Potency [7] 4180 nM | Potency [8] 2350 nM | Potency [9] 25100 nM | Potency [10] 28200 nM

O=C(NCC1CN(c2ccc(N3CCOCC3=O)cc2)C(=O)O1)c1ccc(Cl)s1 (stereo not given)
inactive: Potency [1] | Potency [6] | Potency [7] | activity (max response) [9] -21.7% and -9.76% | Potency [10]
active: Potency [12] 418 nM | Potency [3] 2960 nM | Potency [5] 2960 nM

COC(=O)Nc1nc2ccc(C(=O)c3ccc(F)cc3)cc2[nH]1
active: Potency [1] 731 nM and 332 nM | Potency [9] 355 nM | Potency [10] 112 nM
inactive: Potency [12] | Potency [2]

O=C(O)CCCCCC(=O)NN=C1CCCC1
inactive: Potency [1] | Potency [12] | Potency [2] | Potency [4] | Potency [5] | Potency [6] | Potency [7] | Potency [8] | activity (max response) [9] 2.29% | Potency [10]

COCCn1c2c([n+](Cc3cnccn3)c1C)C(=O)c1ccccc1C2=O
active: Potency [1] 9.3 nM | Potency [12] 132 nM | Potency [2] 105 nM | Potency [3] 235 nM | Potency [4] 187 nM | Potency [5] 166 nM | Potency [6] 16.6 nM | Potency [7] 66.2 nM | Potency [8] 41.8 nM | Potency [10] 2820 nM

CS(=O)(=O)c1ccc(C2=C(c3ccccc3)C(=O)OC2)cc1
active: Potency [7] 16600 nM | Potency [8] 10500 nM
inactive: Potency [1] | Potency [2] | Potency [3] | Potency [4] | Potency [5] | activity (max response) [9] -9.09% | Potency [10]

O=C(O)CCC=CCC[C@@H]1[C@H](N2CCCCC2)[C@@H](O)C[C@@H]1OCc1ccc(-c2ccccc2)cc1
inactive: Potency [1] | Potency [2] | Potency [3] | Potency [4] | Potency [5] | Potency [6] | Potency [7] | Potency [8] | activity (max response) [9] -17.1% | Potency [10]

CC(C)Nc1cc(C(F)(F)F)cc2nc(NC(=O)c3cccnc3)nn12
inactive: activity (max response) [9] -12.5%
active: Potency [1] 184 nM | Potency [12] 1050 nM | Potency [2] 743 nM | Potency [3] 935 nM | Potency [5] 2350 nM | Potency [6] 1320 nM | Potency [7] 1180 nM | Potency [8] 1180 nM

N[C@@H](Cc1ccc(O)c(O)c1)C(=O)O
inactive: Potency [1] | Potency [12] | Potency [2] | Potency [3] | Potency [4] | Potency [5] | Potency [6] | Potency [7] | Potency [8] | activity (max response) [9] 3.64% | Potency [10]

NC(=O)Nc1cc(-c2cccc(F)c2)sc1C(=O)N[C@H]1CCCNC1
inactive: Potency [1]
active: Potency [2] 590 nM | Potency [3] 1870 nM | Potency [4] 1180 nM | Potency [5] 1180 nM | Potency [7] 7.4 nM | Potency [9] 1780 nM | Potency [10] 794 nM

CCCCN(CCCC)C(=O)CN1C[C@H](c2ccc3c(c2)OCO3)[C@@H](C(=O)O)[C@@H]1c1ccc(OC)cc1
inactive: Potency [12] | Potency [2] | Potency [3] | Potency [4] | activity (max response) [9] -6% | Potency [10]
active: Potency [1] 16600 nM | Potency [6] 2090 nM

COc1ccnc(CS(=O)c2nc3ccc(OC(F)F)cc3[nH]2)c1OC (stereo not given)
inactive: Potency [1] | Potency [12] | Potency [2] | Potency [3] | Potency [4] | Potency [5] | Potency [6] | Potency [7] | Potency [8] | Potency [10]

CC(C(=O)O)c1ccc2c(c1)CC(=O)c1ccccc1S2 (stereo not given)
active: Potency [12] 7430 nM | Potency [4] 10500 nM | Potency [5] 9350 nM
inactive: Potency [1] | Potency [6] | Potency [7] | Potency [8] | activity (max response) [9] -16.4% and 14.9% | Potency [10]

O=C(O)C(O)Cc1ccc(O)c(O)c1 (stereo not given)
active: Potency [1] 17100 nM | Potency [2] 13200 nM
inactive: Potency [12] | Potency [3] | Potency [4] | Potency [5] | activity (max response) [9] -1.27% | Potency [10]

CNC1CCC(N(Cc2cccc(-c3ccncc3)c2)C(=O)c2sc3c(F)ccc(F)c3c2Cl)CC1 (stereo not given)
inactive: Potency [12]
active: Potency [1] 2.63 µM and 8.2 µM | Potency [10] 7080 nM
